Experimental data taken from PubChem BioAssay AID463095 (Sanford-Burnham Center for Chemical Genomics, 2010).
Some of the results follow. Calls of active or inactive are those of the source.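 How the source made its calls: active means proliferation increase above 40% at any of the four tested concentrations; inactive means the rest.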

Test: MIN6 insulinoma cell replication enhancers – MIN6 cells, mouse, confirmation (AID 463095)
Settings: MIN6 beta-cell proliferation, ATPlite luminescence, 48 h, cells kept in 0.2% serum, scaled between 0.2% and 10% serum; series mostly up to 50 µM

outcome, inactive:
Cc1ccc(S(=O)(=O)N2CCCCC2)cc1C(=O)N1CCN(CCO)CC1
Cc1ccc(C(=O)Nc2ccc(NC(=O)c3cccs3)cc2)c(C)c1
COc1cc2c(cc1OC)C(C(=O)NCc1ccco1)C1c3ccccc3CCN1C2=O (stereo unspecified)
Cn1nc(-c2ccccc2)c2cc([N+](=O)[O-])ccc21
S=C(Nc1cccc(Cl)c1)Nc1ccc2cn[nH]c2c1
Cc1cc(NC(=O)CSc2nc3ccccc3n2CC(C)C)no1
C/C(=N\NC(=O)c1ccccc1C)c1ccc(N2CCOCC2)cc1
CCOC(=O)Nc1sc(C(=O)N(C)C)c(C)c1C(=O)OCC
Fc1ccc(CNCc2ccc(Br)cc2)cc1
CCOC(=O)C1=C(CC)OC(N)=C(C#N)C1c1ccc(F)cc1F (stereo unspecified)
CC(=O)c1ccc(S(=O)(=O)NCc2nnnn2-c2ccccc2)cc1
OC1CN=C2Sc3ccccc3N2C1 (stereo unspecified)
CCn1c(=O)c([N+](=O)[O-])c(NCc2ccc3c(c2)OCO3)c2ccccc21
COCCNc1nc(-c2ccccc2)nc2c1oc1ccccc12
COc1ccccc1OCc1ccc(C(=O)N2CCN(C)CC2)o1
CN(Cc1ccc(F)cc1Cl)S(=O)(=O)c1cccs1
Cc1ccccc1CNC(=O)CCC(=O)N1Cc2ccccc2Oc2ncccc21
CC(=O)c1cnc(-c2ccccc2)s1
CCn1c(=O)n(CC)c2cc(N3CCCC3)c(NC(=O)c3ccccc3Br)cc21
O=C(NNC(=S)NCc1ccccc1)c1ccc(OC(F)F)cc1
Cc1ccccc1NC(=S)NNC(=O)c1cccc(Br)c1
